FLuc inh – inhibitors of firefly (Photinus pyralis) luciferase | AID 1347043 | 76,000 tested, 2.5% active | P08659 | purified P. pyralis luciferase, luminescence, biochemical | Potency, µM (top dose mostly 115 µM), hits mostly inhibitors; note: nearly all actives have a fitted effect of over 65% in size
Target sequence (P08659 whole entry, looked up): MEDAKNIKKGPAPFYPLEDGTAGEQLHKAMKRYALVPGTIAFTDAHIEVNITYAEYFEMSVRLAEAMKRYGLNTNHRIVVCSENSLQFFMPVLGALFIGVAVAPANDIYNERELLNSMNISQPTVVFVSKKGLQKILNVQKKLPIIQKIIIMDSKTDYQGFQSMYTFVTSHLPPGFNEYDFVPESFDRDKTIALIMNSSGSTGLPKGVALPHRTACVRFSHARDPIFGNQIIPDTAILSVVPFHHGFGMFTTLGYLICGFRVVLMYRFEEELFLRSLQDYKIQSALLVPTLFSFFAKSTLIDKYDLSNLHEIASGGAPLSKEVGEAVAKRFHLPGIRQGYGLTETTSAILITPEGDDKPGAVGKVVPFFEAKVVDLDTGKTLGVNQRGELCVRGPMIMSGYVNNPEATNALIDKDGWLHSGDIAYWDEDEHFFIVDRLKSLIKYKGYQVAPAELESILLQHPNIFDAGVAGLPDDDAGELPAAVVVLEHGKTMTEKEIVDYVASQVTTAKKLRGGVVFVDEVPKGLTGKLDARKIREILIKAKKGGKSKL
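Purified 10nM P. pyralis luciferase with 10uM D-luciferin and 10uM ATP in 50mM Tris acetate pH 7.5, 10mM Mg acetate, 0.01% Tween-20, 0.05% BSA. qHTS titration; luminescence read by CCD imager.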
hNpr1 antagonist – blocks ANP-stimulated signaling of human Npr1 receptor. 76,000 tested, 1.6% active. Potency, µM (series often up to 46.3 µM), without a hit: at the highest dose activity change, negative = inhibition, most hits filed as inhibitors. P16066. HEK293 hNpr1 GloSensor cGMP, ANP-stimulated luminescence. AID 1347048; calls by dose curve; note: nearly all actives have a fitted effect of over 60% in size
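HEK293 cells stably expressing human Npr1 and cGMP GloSensor pGS-40F, loaded 2 h with 2% GloSensor reagent, given compound 30 min at room temperature. Luminescence read before and 20 min after 0.1 nM hNppA.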
HEK cytotox – kills HEK 293 cells | HEK 293 viability, ATP luminescence (CellTiter-Glo), 48-72 h | Potency, µM (series often up to 115 µM), for the others: at the top dose activity change, negative = cytotoxicity, actives largely listed as inhibitors | 94,000 tested, 6.6% active | AID 1345083; note: nearly all actives have a fitted effect of over 60% in size
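ATP-coupled CellTiter-Glo luminescence served as viability read-out, recorded 10 min after reagent addition at room temperature. HEK 293 cells, 250 cells/well, had been incubated with pintool-transferred compound for 48 or 72 hr at 37 degree Celsius.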
NIH3T3 tox – cytotoxic compounds in NIH 3T3 cells; NIH 3T3 viability, CellTiter-Glo ATP luminescence, 48-72 h; Potency, µM (highest dose often 96.7 µM), without a hit: top-dose activity change, negative = cytotoxicity, usual class: inhibitors; 94,000 tested, 4.3% active; AID 1345082; note: nearly all actives have a fitted effect of over 55% in size
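Viability of NIH 3T3 cells after 48 or 72 hr compound treatment at 37 °C was assessed by CellTiter-Glo, with luminescence imaged following a 10 min room-temperature step.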
* = called active by the depositor; i = inactive; ? = inconclusive; . = not tested or not shown; ! = a repeat was not active; [ ] = another dose, or the depositor's remark. The list is not random: actives were taken first. Their share in the collection is about 11%. Unless noted, calls come from the whole dose curve; as a rule, active = well fitted curve in the direction sought with a large enough effect; inconclusive = small, poorly fitted or top-dose-only effect, or another doubt; inactive = no such curve, though single readings can be large; an effect the other way counts as inactive or inconclusive. % is set by controls: 0 for no effect and ±100 for the full control effect; potency is the fitted concentration of half-maximal effect.

SMILES	FLuc inh	hNpr1 antagonist	HEK cytotox	NIH3T3 tox
O=c1[nH]c(C2CCCN(Cc3ccccc3)C2)nc2ccc(F)cc12 (stereo not drawn)	i	-12.2%[70.6 µM]	50.1µM*!	28.2µM*!
COc1ccc(-c2cccc(C(=O)N3CCN([S+](=O)([O-])c4cccs4)CC3)c2)nn1	.	.	?	-13.5%
Cc1ccccc1CN1CCc2nc(N3CCN(C)CC3)[nH]c(=O)c2CC1	i	2.1%	3.9%	i
O=C1CCN(Cc2cccnc2)CCCC(C(=O)NCc2cc(F)cc(F)c2)CCN1 (stereo not drawn)	i	-3.3%	-25.2%	-13.1%
CNC(=O)c1cc(C)cc2onc(C3CCCN3C(=O)Cc3ccccc3)c12 (stereo not drawn)	.	.	1.5%	-17.7%
CCOC(=O)C1=C(C)N=C2SC=C(CC(=O)NCC3CC3)N2C1c1ccccc1OC (stereo not drawn)	i	-3.4%	?	-16.2%
CCn1nccc1C(=O)N1CCC(Cc2noc(C3CC3)n2)C1 (stereo not drawn)	.	.	-29.8%	?
CCNC(=O)Cc1c[nH]c2ncc(-c3cccnc3OC)cc12	i	-14.9%[70.6 µM]	-38.2%[172 µM]	89.1µM*
COc1ccc(-c2cc(N3CCN(C(=O)c4c[nH]c5ccccc45)CC3)n[nH]2)cc1	i	0.0%	?	25.1µM*
COc1ccccc1CC(=O)N1CCCc2ncc(C(=O)N3CCCC[C@@H]3c3ccccc3)cc21	i	-1.6%	?	-17.9%
O=C(C1CCCC1)N1CCC(C(=O)N2CCC(c3nc4ncccc4[nH]3)CC2)CC1	.	.	i	-2.4%
CCOCCOC1CCN(C(=O)c2cccc(F)c2)CC1	i	-0.6%	8.5%	i
O=C1Nc2ccc(-c3ccccc3)cc2C(=O)N2CCN(C(=O)NC3CCCCC3)C[C@H]12	i	1.8%[70.6 µM]	?	-29.9%[174 µM]
Cc1noc(C)c1-c1cc2cc(CN3CCN(C)CC3)oc2c(NC2CCN(C)CC2)n1	i	1.6%[70.6 µM]	?	89.1µM*
Cc1ccc(C2Cn3nnc(C(=O)N4CCC(C(=O)NCc5cc(F)cc(F)c5)CC4)c3CO2)cc1 (stereo not drawn)	15.8µM*	-0.6%	-6.0%	i
COc1ccc(-c2cnc3n[nH]c(-c4sccc4C)c3n2)cc1	i	-9.2%[70.6 µM]	?	?
O=C(NCc1cccc(F)c1)C1CCCN(Cc2cccc(-c3ccc(F)cc3F)c2)C1 (stereo not drawn)	.	.	44.7µM*	35.5µM*
CCOC(=O)[C@@H]1CN(C(=O)OCC(C)C)[C@H]2c3ccc(OC)cc3O[C@@H]12	.	.	-26.9%	39.8µM*
O[C@@H]1C[C@@H](c2nc(-c3ccccc3)no2)N(Cc2cccc(OC(F)(F)F)c2)C1	70.8µM*	-1.1%[70.6 µM]	?	?
Cc1csc(NC(=O)c2nc3c(o2)CCN(CCCc2ccccc2)CC3)n1	i	-7.1%[70.6 µM]	?	?
COc1ccc(CC(=O)NC2CCN(C(=O)c3ccc(-c4ccccc4OC)cc3)CC2)cc1	.	.	?	39.8µM*
Fc1ccc(CNC[C@H]2Cn3c(-c4ccc(Cl)cc4)cnc3CO2)cc1	i	?	79.4µM*	?
O=C(c1nc(-c2cccc(C(F)(F)F)c2)c2cnccn12)N1CCN(c2ncccn2)CC1	i	19.5%	-3.4%	-7.0%
COCC1CN(C)CC12CCN(S(=O)(=O)c1ccc(C#N)cc1)CC2 (stereo not drawn)	i	-1.4%	?	-2.5%
COc1ccccc1C(=O)N1CC(Oc2ccc(F)cc2C)C1	i	15.3%[70.6 µM]	70.8µM*	?
SMILES	FLuc inh	hNpr1 antagonist	HEK cytotox	NIH3T3 tox
COC(=O)N[C@@H]1C[C@H]2C[C@@H](C(C)C)OC[C@@]2(c2ccccc2)C1	.	.	?	-28.2%
O=C(c1ccccc1Cl)N1CCN(C(=O)c2nc3cccnc3n(CCc3ccccc3)c2=O)CC1	.	.	?	-15.3%
COCCN1C(=O)[C@@H]2C[C@@H](CN2Cc2cnc3ccccc3c2)Oc2ccccc21	i	-1.9%[70.6 µM]	?	100µM*
COc1ccccc1-c1cccc(CN2CCCC(C(=O)NCC(F)(F)F)C2)c1 (stereo not drawn)	.	.	44.7µM*	?
O=C(Nc1nc2c(s1)CCC2)C1CC(=O)N(c2n[nH]c3cccc(F)c23)C1 (stereo not drawn)	i	0.5%	44.7µM*	?
O=C1COc2ccc(Nc3cccc(F)c3)nc2CN1CCOc1ccccc1	i	?	89.1µM*	89.1µM*

Screens as filed in PubChem BioAssay.
